According to PubChem BioAssay AID2216 (Broad Institute, 2009):
The whole screen tested about 300,000 compounds, of which about 3,300 (1.1%) were called active. Not shown: some 6% with an inconclusive outcome. Shown is part of a subset that was picked to be rich in actives. Unmarked numbers belong to inactive results.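 Rule for the calls: active = more than half of the replicate wells show a fall in the fluorescence ratio signal beyond about 16% (limit read from the data, passing the limit was not always enough); inconclusive = exactly half of the replicate wells pass the set limit; inactive = fewer than half of replicates pass the limit.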

These compounds were tested on Ran GTPase (GTP-bound) - importin-beta complex (assay: inhibitors of RanGTP-importin-beta interaction, primary screen, biochemical, FRET, CFP-Ran, YFP-importin-beta, homogeneous (AID 2216;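 note: 0% = DMSO wells and 100% = Ran loaded with GDP instead of GTP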)). Settings: cell-free CFP-Ran/YFP-importin-beta FRET ratio; active compounds read high; concentration not given here.
`CC[C@H]1CC2CN3CCc4c([nH]c5ccccc45)C(C(=O)OC)(C2)C13` (stereo not given in full) gave an inhibition of -1.66%.
`COc1cc(Cn2c(N)c(C(=O)NCc3ccco3)c3nc4ccccc4nc32)cc(OC)c1OC` was tested, and the inhibition was 54% (active).
`COC(=O)C1=C(c2ccccc2)C[C@@H]2CC[C@H]1N2C(=O)NCc1ccco1` showed an inhibition of 1.27%.
Compound `CCOC(=O)C(O)(c1ccc(NC(=O)c2ccco2)c(OC)c1)C(F)(F)F` (stereo not given) has an inhibition of -1.67%.
Work on `C/C(=N/O)c1ccc2ccc3ccccc3c2c1` yielded an inhibition of 4.2%.
